Experimental findings from PubChem BioAssay (Tox21) are described below.

Inconclusive results are not listed. Entries that show only a call come without a potency. A number with no mark means an inactive call. Calls of active or inactive are those of the source. The call rests on the fitted dose curve.

The target in this test is Beta-2 adrenergic receptor (Homo sapiens) (UniProt P07550). The test can be described thus: Adrenergic beta2 receptor (ADRB2) small molecule agonists, cell-based qHTS assay (AID 1963593).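 Further: CHO cells stably overexpressing human ADRB2.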 The following applies: CHO-ADRB2 cells, cAMP HTRF, 30 min; series mostly up to 92.4 µM; activation: at the top concentration. In a few lines: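 CHO cells stably over-expressing ADRB2 were plated overnight at 37C, then dosed with compounds plus a stimulation mix containing 100uM IBMX and 25uM Ro-20-1724 for 0.5hr at room temperature. cAMP was measured by HTRF competition, 1hr.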
Beta-2 adrenergic receptor (Homo sapiens), sequence (P07550 whole entry, looked up): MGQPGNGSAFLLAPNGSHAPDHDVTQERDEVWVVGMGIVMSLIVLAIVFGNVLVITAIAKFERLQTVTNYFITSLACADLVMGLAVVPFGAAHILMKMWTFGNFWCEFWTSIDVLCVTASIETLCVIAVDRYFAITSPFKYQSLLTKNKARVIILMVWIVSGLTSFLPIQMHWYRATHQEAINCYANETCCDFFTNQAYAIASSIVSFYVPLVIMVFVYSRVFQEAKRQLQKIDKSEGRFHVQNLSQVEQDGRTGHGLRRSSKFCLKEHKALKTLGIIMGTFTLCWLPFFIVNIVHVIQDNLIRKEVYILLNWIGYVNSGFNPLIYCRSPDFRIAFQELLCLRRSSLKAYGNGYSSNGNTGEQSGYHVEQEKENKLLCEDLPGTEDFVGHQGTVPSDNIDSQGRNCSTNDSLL
For orientation: qHTS replaces the single test concentration by a dilution series.
`CCCCCCCCCCCC[N+](C)(C)C`: the “activation” value was 8.94%.

For `O=C1CCCCCCCCCCC1`, the Potency entry was “inactive”.

`O=C1O[C@H](CO)[C@@H](O)[C@H](O)[C@H]1O`: the Potency entry was “inactive”.

On to `Brc1nc2ccccc2s1`, for which the “activation” value was -9.78%.

As for `CCCCCCCCCCCCCC[N+](C)(C)Cc1ccccc1`, the Potency entry is “inactive”.

`CCCCCCCCOc1ccc(C(=O)c2ccccc2)c(O)c1`: the “activation” value was -26.8%.

Take `COc1ccc(C(Cl)=C(c2ccc(OC)cc2)c2ccc(OC)cc2)cc1`: the “activation” value was 1.59% [at 42.5 µM].

For the molecule `CN(C)CCCN`, the Potency entry was “inactive”.

For the molecule `C=C(C)C(=O)O[C@H]1C[C@@H]2CC[C@@]1(C)C2(C)C`, the “activation” value was 2.06%.

Consider `CC(=O)c1ccc(S(=O)(=O)NC(=O)NC2CCCCC2)cc1`, for which the Potency entry was “inactive”.

As to `CCC(O)OC(O)CC` (stereo not given), the “activation” value is -27.1%.

Turning to `CCC[C@H](N[C@@H](C)C(=O)N1[C@H](C(=O)O)C[C@@H]2CCCC[C@@H]21)C(=O)OCC`, the “activation” value is 4.91% [at 42.5 µM].

As for `CCCOC(=O)NCCCN(C)C`, the Potency result is “inactive”.

On to `C=CC[N+](C)(C)CC=C`, for which the Potency entry is “inactive”.

Take `CCCCC/C=C\C/C=C\CCCCCCCC(=O)OC`: the “activation” value is 1.22%.

Take `Nc1ncnc2nc[nH]c12`: the “activation” value was -7.17% [at 42.5 µM].

On to `NCCOCCO`, for which the Potency entry was “inactive”.

`O=S1(=O)CCCO1`: the Potency entry is “inactive”.

Turning to `CCOCC(=O)O`, the Potency result is “inactive”.

Regarding `Clc1ccccn1`, the Potency result is “inactive”.
